Screening results from PubChem.
Sampled rows, rich in hits. Any-hit rate of the full collection: about 6.5%.
VACV Venus inh = qHTS for Stage-Specific Inhibitors of Vaccinia Orthopoxvirus: Venus Reporter Primary qHTS. Vaccinia virus Venus reporter expression, fluorescence. Potency, µM (doses to about 36.5 µM), for the others: at the top dose activity change, negative = inhibition, hits mostly inhibitors. hit rate 0.46% among 330,000. AID 720580, 2013; calls by dose curve; tested in A549 cells; further: potency means the concentration at half of the fitted maximal effect; nearly all actives have a fitted effect of over 30% in size
FMDV inh = High Throughput Screening for Foot and Mouth Disease Virus Antivirals | FMDV antiviral cell-based qHTS | Potency, µM (series often up to 57.9 µM), inactives show top-dose activity change, negative = inhibition, most hits filed as inhibitors | hit rate 1.2% among 410,000; calls by dose curve; tested in HEK293T cells; further: read-out not given here; potency means the concentration at half of the fitted maximal effect; nearly all actives have a fitted effect of over 45% in size
VACV mCherry inh = qHTS for Stage-Specific Inhibitors of Vaccinia Orthopoxvirus: mCherry Reporter Primary qHTS. hit rate 0.63% among 310,000. AID 720579, 2013. Vaccinia virus mCherry reporter infection, fluorescence. Potency, µM (top dose mostly 36.5 µM), for inactives: top-dose activity change, negative = inhibition, actives largely listed as inhibitors; calls by dose curve; tested in A549 cells; further: potency means the concentration at half of the fitted maximal effect; nearly all actives have a fitted effect of over 35% in size
HCMV inh = qHTS Assay for inhibitors of the human cytomegalovirus (HCMV) | HFF cells, HCMV-luciferase reporter, 72 h; stronger effect = lower value | activity change, negative = inhibition, % at 57.5 µM | hit rate 4.5% among 410,000; in the data active means activity change below about -60%; inconclusive means no clear call, values can overlap the other calls; inactive means above about -39%
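Human foreskin fibroblasts infected with luciferase-reporter HCMV at MOI 1 PFU/cell, compounds at two doses. Luciferase measured 72 h post infection; normalized to buffer-only basal and Salinomycin (10uM) controls.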
MARV entry inh = qHTS for inhibitors of binding or entry into cells for Marburg Virus | Marburg virus pseudotyped entry inhibition, cell reporter | Potency, µM (doses to about 37.8 µM), for the others: top-dose activity change, negative = inhibition, actives largely listed as inhibitors | hit rate 1.8% among 300,000; calls by dose curve; tested in HEK293 cells; further: potency means the concentration at half of the fitted maximal effect
Lassa entry inh = qHTS for Inhibitors of binding or entry into cells for Lassa Virus; Lassa virus pseudotype entry inhibition, cell reporter; Potency, µM (doses to about 37.9 µM), without a hit: at the top dose activity change, negative = inhibition, most hits filed as inhibitors; hit rate 1.2% among 300,000; AID 540256, 2011; calls by dose curve; tested in HEK293 cells; further: potency means the concentration at half of the fitted maximal effect; nearly all actives have a fitted effect of over 50% in size
* marks the source's active call; other numbers are inactive results; i = inactive; u = inconclusive; x = no result shown; ! = not active in a repeat; [ ] = another dose, or the depositor's remark. On the % scale 0 is the no-effect control and ±100 the full control effect.

SMILES	VACV Venus inh	FMDV inh	VACV mCherry inh	HCMV inh	MARV entry inh	Lassa entry inh
CCc1ccc(OCCn2c(C3CC(=O)N(Cc4ccc(F)cc4)C3)nc3ccccc32)cc1 (configuration not stated)	11.2µM*	-40.7%	u	-105.2*	u	-21.1%[46.1 µM]
Cc1conc1NC(c1cccs1)c1ccc2cccnc2c1O (configuration not stated)	x	x	x	x	0.9%	x
O=C(Nc1ccc(-c2cn3ccccc3n2)cc1)c1cccs1	-6.2%	-16.6%	-13.8%	-8.5	14.6µM*	u
CN(C)CCNC(=O)c1cccc(-c2cnc3c(NC=O)cc(-c4ccc(F)cc4)cn23)c1	-23.3%	1.8%	0.5%	u	x	x
CC(C)(C)NC(=O)N1c2ccccc2Sc2ccccc21	x	-32.8%	x	-60.4*	x	x
Cc1cnc(SCc2ccccn2)nc1C1CCCN(Cc2ccsc2)C1 (configuration not stated)	-14.2%	-17.3%	-17.0%	x	x	x
CCOC(=O)c1csc(NC(=O)c2ccc(S(=O)(=O)N(C)C)cc2)n1	-11.5%	x	-25.6%	-63.2*	-3.4%	-16.0%
O=C(O)[C@H](Cc1c[nH]c2ccccc12)NS(=O)(=O)c1cccc2nsnc12	x	x	x	x	11.0%	x
Cc1ccc(-c2cn3c(=O)cc(C)[nH]c3n2)cc1	x	38.8%	x	182.3	-10.0%	14.6µM*
CC(=O)NC(CC(C)C)C(=O)NC(Cc1ccccc1)C(=O)CCl (configuration not stated)	-18.3%	28.2µM*	-6.7%	-11.2	u	-12.8%
O=C1[C@@H]2[C@H]3[C@H](O)[C@H](O)CC(=NOC[C@@H](O)COCc4ccco4)[C@@H]3CC[C@H]2C(=O)N1C[C@@H]1CCCO1	x	x	x	x	-0.9%[14.2 µM]	x
N/C(=N\OC(=O)c1ccccc1)c1ccccn1	-4.8%	10µM*	i	0.0	u	u
Cc1cnc(NC(=O)c2nn(C)cc2[N+](=O)[O-])s1	-29.1%	-12.6%	-19.3%	-99.0*	2.0%[46.1 µM]	2.4%[46.1 µM]
Cn1c(=O)n(C)c2cc([N+](=O)[O-])c(N3CCN(C(=O)C(C)(C)C)CC3)cc21	-3.4%	u	-1.8%	0.9	u	u
O=C(NN=C(c1ccccc1)c1ccccn1)c1ccccc1	u	-13.5%	2µM*	-97.7*	6.31µM*	u
Cn1c(N)c(C(=O)COC(=O)/C=C/c2ccc(Cl)cc2)c(=O)n(C)c1=O	-21.4%	u	-13.8%	-29.7	-22.7%	11.3%
Fc1ccc(C(c2ccc(F)cc2)N2CCN(C/C=C/c3ccccc3)CC2)cc1	u	u	-10.2%	-37.4	7.08µM*	13µM*
O=C1NCCN2CCC[C@H]12	x	x	x	x	19.2%	x
COc1ccccc1N=c1scc(-c2ccc3c(c2)NC(=O)CO3)n1CC1CCCO1 (configuration not stated)	-29.1%	35.5µM*	x	u	u	u
COc1ccc(OC)c(-c2nnc3n2N=C(c2ccc(OC)c(OC4CCCC4)c2)CS3)c1	x	u	x	-88.1*	x	x
CCn1c(-c2ccccc2F)nc2cc(NC(C)=O)cc(C(=O)N3CCCCC3c3nccn3C)c21 (configuration not stated)	20.1%	-0.9%	19.0%	x	x	x
O=C(CSc1cn(CC(=O)N2CCCCC2)c2ccccc12)NCc1ccc(F)cc1	-12.1%	23.8%	-14.6%	u	x	-8.0%[46.1 µM]
CCCc1nn2c(=O)cc(COC(=O)c3ccc(NC(=O)c4cccs4)cc3)nc2s1	-17.6%	-14.9%	-1.1%	-96.5*	x	11.7%[46.1 µM]
COc1cccc(NC(=O)c2c(N3CCCC3=O)c3cc(C)ccc3n2C)c1	5.5%	u	-6.4%	-9.3	x	14.5%[46.1 µM]
CC(C)NC(=S)N/N=C1\CCCCc2ccccc21	x	-12.1%	x	u	x	x
SMILES	VACV Venus inh	FMDV inh	VACV mCherry inh	HCMV inh	MARV entry inh	Lassa entry inh
CC(=O)CSc1ncnc2sc3c(c12)CCC(C)C3 (configuration not stated)	x	30.7%	x	11.4	-20.5%	2.3%
COc1ccc2nc(N/C(N)=N/C(=S)Nc3c(C)cccc3C)nc(C)c2c1	x	21.9%	x	-71.4*	u	u
CCOC(=S)SCC(=O)Nc1nc(-c2ccc(Br)cc2)cs1	u	u	u	-99.5*	u	8.91µM*
CCOC(=O)CN1C(=O)NC(CCc2ccccc2)C(C(=O)OC)=C1C (configuration not stated)	x	x	x	x	-23.0%[14.2 µM]	u
Cc1cc[n+](C2CCCCC2)c2ccccc12	-9.4%	x	-7.9%	x	x	x
CCN(CC)S(=O)(=O)c1ccc2[nH]cc(C(=O)NCCN3CCCCC3C)c(=O)c2c1 (configuration not stated)	-4.2%	-3.4%	-7.5%	5.8	-3.8%	-11.6%
COc1ccc(S(=O)(=O)c2c(Nc3c(C)cccc3C)sc(C(=O)c3ccc(F)cc3)c2N)cc1	-28.7%	0.0%	-28.3%	u	x	u
CN(C)CCn1c2ccccc2c2nc3ccc([N+](=O)[O-])cc3cc21	u	5.5%	i	-108.3*	u	u
COc1ccc(CN2CCCC(CO)(Cc3ccc(F)cc3)C2)cc1C (configuration not stated)	x	-20.6%	x	5.6	x	x
Cc1ccc(OCC(=O)c2cc(C)n(C3CC3)c2C)c([N+](=O)[O-])n1	-7.0%	22.9%	-21.3%	-64.3*	19.3%	-5.2%
O=C(/C=C/c1ccc(O)cc1)c1ccc(NC2=C(N3CCCCC3)C(=O)c3ccccc3C2=O)cc1	u	u	1.41µM*	-98.7*	u	u
COc1ccc(CCNC(=O)C(=O)NCC(c2cccs2)S(=O)(=O)c2ccc(C)cc2)cc1 (configuration not stated)	-7.0%	20µM*	-11.1%	-16.1	x	u
CC(C)Cc1nn2c(=O)cc(COC(=O)c3ccc(NC(=O)C4CCCCC4)cc3)nc2s1	-11.7%	16.7%	i	1.1	x	1.2%[46.1 µM]
O=C(CN1Cc2ccccc2OC(c2ccsc2)C1)NCC1OCCc2ccccc21 (configuration not stated)	-0.2%	-0.4%	0.4%	x	x	x
COc1ccc(CN(C)c2ccc(-c3nc(C)no3)cc2[N+](=O)[O-])cc1	-18.0%	u	-18.3%	-8.2	-9.7%[46.1 µM]	8.4%[46.1 µM]
COc1ccc(S(=O)(=O)Nc2c(C)cc(C)cc2C)c2cccnc12	-15.8%	u	i	-61.8*	x	x
CCOC(=O)c1c(C)[nH]c(CCC(=O)Nc2ccccc2C(=O)OC)c1C	-7.5%	-8.2%	-10.7%	-72.6*	x	-17.4%[46.1 µM]
CCOC(=O)N1CCN(c2nc(-c3cccc(OC)c3)cc(C(F)(F)F)n2)CC1	x	0.0%	x	-6.2	u	u
CCC(/C=C1\Sc2ccc(OC)cc2N1CC)=C\c1sc2ccc(OC)cc2[n+]1CCCS(=O)(=O)[O-]	x	17.8µM*	x	-20.9	u	u
CCC(=O)n1nc(NCc2ccc(OC)c(OC)c2)nc1NCc1ccc(OC)c(OC)c1	u	17.8µM*	x	-27.1	-6.6%	-1.7%
Oc1ccc(COCc2ccccc2)c2cccnc12	u	-0.6%	-23.5%	-98.7*	u	u
